Among all 310,000 compounds or so, about 14,000 (4.5%) showed an effect of 50% or more. Effects have a minus sign here. Shown is part of a subset that was picked to be rich in strong results.
biological target: human ether-à-go-go-related gene (hERG) potassium channel (human, UniProt Q12809); assay: primary screen, population patch clamp on CHO cells stably expressing hERG; higher = less effect of the substance
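Further: peak tail current of the secondary pulse compared with the same well before compound.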

Sequence of human ether-à-go-go-related gene (hERG) potassium channel (Q12809 whole entry, looked up): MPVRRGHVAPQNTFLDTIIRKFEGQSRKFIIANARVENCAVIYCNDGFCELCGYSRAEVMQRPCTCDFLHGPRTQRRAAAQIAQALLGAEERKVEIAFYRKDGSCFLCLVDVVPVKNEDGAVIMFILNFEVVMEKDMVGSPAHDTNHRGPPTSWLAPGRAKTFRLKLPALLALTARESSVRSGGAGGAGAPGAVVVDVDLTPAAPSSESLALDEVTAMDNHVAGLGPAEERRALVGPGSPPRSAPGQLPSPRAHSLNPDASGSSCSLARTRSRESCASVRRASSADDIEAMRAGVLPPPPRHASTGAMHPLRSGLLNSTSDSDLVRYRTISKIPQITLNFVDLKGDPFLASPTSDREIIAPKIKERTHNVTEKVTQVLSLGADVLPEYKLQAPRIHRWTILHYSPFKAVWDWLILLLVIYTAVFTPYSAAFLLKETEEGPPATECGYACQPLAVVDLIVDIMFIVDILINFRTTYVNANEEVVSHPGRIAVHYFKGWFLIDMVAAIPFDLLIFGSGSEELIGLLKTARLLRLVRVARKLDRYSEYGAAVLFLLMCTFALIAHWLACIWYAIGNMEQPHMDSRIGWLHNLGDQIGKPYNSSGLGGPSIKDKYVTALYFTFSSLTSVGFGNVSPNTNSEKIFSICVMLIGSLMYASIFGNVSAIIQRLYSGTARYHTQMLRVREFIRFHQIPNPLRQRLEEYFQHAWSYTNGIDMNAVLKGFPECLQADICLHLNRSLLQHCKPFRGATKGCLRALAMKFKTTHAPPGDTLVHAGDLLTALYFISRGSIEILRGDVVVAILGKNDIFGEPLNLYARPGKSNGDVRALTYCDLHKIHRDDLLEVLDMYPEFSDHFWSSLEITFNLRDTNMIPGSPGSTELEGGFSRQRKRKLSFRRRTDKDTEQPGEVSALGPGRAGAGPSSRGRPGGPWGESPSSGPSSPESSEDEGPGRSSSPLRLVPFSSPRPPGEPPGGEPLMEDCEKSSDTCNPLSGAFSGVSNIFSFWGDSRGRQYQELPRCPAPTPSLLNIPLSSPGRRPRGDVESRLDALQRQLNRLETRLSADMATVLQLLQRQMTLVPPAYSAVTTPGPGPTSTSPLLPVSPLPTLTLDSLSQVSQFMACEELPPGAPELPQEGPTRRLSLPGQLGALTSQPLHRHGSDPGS

Row | Structure (SMILES) | hERG current change (%, negative = inhibition) at 10uM [%]
1 | O=C1COc2ccc(C(=O)c3ccccc3C(=O)NCc3ccccc3)cc2N1 | -5.41
2 | CC(NCC#Cc1ccccc1)C(O)c1ccccc1.Cl (centres unmarked) | -1.67
3 | O=C(Nc1ccc2c(c1)OCO2)C1CC(c2ccccc2Cl)=NO1 (centres unmarked) | -12.7
4 | Cc1ccc(Cn2c(=N)n(CC(O)c3ccco3)c3ccccc32)cc1.Cl (centres unmarked) | -64.5
5 | CC1(C)CC(=O)C=C(Nc2ccc([N+](=O)[O-])cc2)C1 | -16.6
6 | COc1ccc(COC(=O)C2CCN(S(=O)(=O)c3ccc(C)cc3)CC2)cc1 | -7.61
7 | Cc1ccc(C(C)(C)NC(=O)C2CCC(=O)N(CC3CCCCC3)C2)cc1 (centres unmarked) | 3.82
8 | Br.COC(=O)COc1ccc(C(=O)Cn2c(NCCCO)nc3ccccc32)cc1 | -2.45
9 | CCOc1cc2c(cc1OCC)CN(CC(=O)Nc1ccccc1C(=O)NC1CC1)CC2 | -31.4
10 | CCN1CCc2c(C#N)c(N3CCOCC3)nc(NCCO)c2C1 | 11.8
11 | CC(Oc1ccc2c(-c3ccccc3)cc(=O)oc2c1)C(=O)NCc1ccccn1 (centres unmarked) | -50.9
12 | Cc1cc(=O)oc2ccc(OCC(=O)O)cc12 | 16.1
13 | O=C(COC(=O)c1cccc(S(=O)(=O)N2CCc3ccccc32)c1)NCc1ccco1 | 21.5
14 | CN1C(=O)CSC1=NCC12CC3CC(CC(C3)C1)C2 | -19.6
15 | CCn1cc(C(=O)N2CCN(c3ccc([N+](=O)[O-])cc3)CC2)c(=O)c2ccc(C)nc21 | -70.9
16 | CCOC(=O)c1c(NC(=O)c2cccs2)sc2c1CCCC2 | 15.6
17 | COc1ccc(C(=O)Nc2ccnn2C2CCN(CC3CC=CCC3)CC2)cc1 (centres unmarked) | -37.4
18 | Cc1ccc2cccc(S(=O)(=O)Nc3c(C)n(C)n(-c4ccccc4)c3=O)c2n1 | -0.878
19 | CCc1ccccc1N(CC(=O)N1CCCCC1)S(=O)(=O)c1ccccc1 | 10.6
20 | Cc1cnc2c(c1)C(=O)c1ccccc1-2 | 13.6
21 | COCC(C)OC(=O)/C(C#N)=C\c1coc2ccc(C)cc2c1=O (centres unmarked) | -20.9
22 | CN1CCN(CC(=O)Nc2ccc(Cl)cc2Cl)CC1 | -69.4

Row | Structure (SMILES) | hERG current change (%, negative = inhibition) at 10uM [%]
23 | Cc1ccccc1NC(=O)NC1CCS(=O)(=O)C1 (centres unmarked) | 16.6
24 | Br.Cc1ccc(Cn2c(=N)n(CC(=O)c3ccccc3)c3ccccc32)cc1 | -72.2
25 | COc1ccc([C@H]2CC(=O)C=C(c3ccccc3)C2)cc1OC | -3.04
26 | COc1ccccc1N1CCN(C(=O)c2cc3n(n2)C(C(F)(F)F)CC(c2ccco2)N3)CC1 (centres unmarked) | -1.94
27 | COc1cccc(CN2CCN(Cc3cccc4nonc34)CC2CCO)c1 (centres unmarked) | -66.3
28 | Cc1ccc(S(=O)(=O)N(C)c2ccc(OC(=O)CN3C(=O)NC4(CCCC4)C3=O)cc2)cc1C | 9.26
29 | c1coc(CNc2ncnc3c2oc2ccccc23)c1 | -22.1
30 | Cc1csc(=Nc2cccnc2)n1Cc1ccco1 | -0.17
31 | NC(=O)C(c1ccc(Cl)cc1)c1ccc(Sc2ccc(Cl)cc2)nn1 (centres unmarked) | -9.96
32 | Fc1ccc(-c2noc(C3CCN(Cc4cccnc4)CC3)n2)cc1 | -51.5
33 | CCSC1=NCCN1C(=O)c1c(-c2ccccc2Cl)noc1C | -20.6
34 | COCCn1c(SCC(=O)Nc2ccc(S(N)(=O)=O)cc2)nc2ccccc21 | -32.1
35 | Cc1csc(=O)n1CCC(=O)OCC(=O)c1c(N)n(CC(C)C)c(=O)n(C)c1=O | -26.2
36 | Cc1ccc(S(=O)(=O)NCC(=O)N(CC2CCCO2)C(C(=O)NC2CCCCC2)C(C)C)cc1 (centres unmarked) | -52.7
37 | O=C1Cc2ccccc2Sc2ccc(Cl)cc21 | 16
38 | CCC(=O)c1ccc(OCC(O)CNC(C)c2ccccc2)cc1 (centres unmarked) | -14.7
39 | Cc1nc2c(-c3ccc(F)cc3)cnn2c(N)c1-c1ccc(F)cc1 | 23.3
40 | Cc1ccc(Cn2c(CCC(=O)O)nc3ncccc3c2=O)cc1 | 13.4
41 | N#Cc1ncccc1CCc1cccc(Cl)c1 | -11.1
42 | CCC(=NCCCn1ccnc1)c1c(O)n(Cc2ccccc2)c(=O)[nH]c1=O | -68
43 | CN1CCc2c(C#N)c(N3CCCCC3)nc(NCc3ccccc3)c2C1 | -2.02
44 | CCCOC(=O)c1ccc(NC(=O)C(=O)NCC2CCCO2)cc1 (centres unmarked) | 4.7

Source: article PMC4336329 (PLoS ONE, 2015)
